Measurements taken from PubChem BioAssay.
Where “and” joins values, the source holds several entries; their conditions need not be identical. Equal values may be shown once. Calls of active or inactive are those of the source. Unless noted, the rule behind the calls is not given here.

How the values were obtained:
[1] = test system: XIP peptide (Xip251-270) binding; assay: small-molecule binders of XIP peptide, primary screen, biochemical, small-molecule microarray, fluorescence 635/667 nm, 0.1 µg/mL protein (AID 1182); details: fluorescent protein binding, 635 nm, higher = more signal, called active from +8 up or from −8 down
XIP peptide (Xip251-270) = assay: small-molecule binders of XIP peptide, primary screen, biochemical, small-molecule microarray, fluorescence 635/667 nm, 0.5 µg/mL protein (AID 1183); details: small-molecule microarray binding, fluorescence 635 nm; higher = more signal
[2] = Plasmodium falciparum growth inhibition, primary screen, strain 3D7, DAPI fluorescence, 100 nL (AID 1184);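 note: parasites grown inside human red blood cells in medium with human serum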; details: P. falciparum 3D7 growth, 3 d, higher = more signal
[3] = target: Homeobox protein Hox-A13 (Mus musculus) (UniProt Q62424); assay: inhibitors of HoxA13-DNA binding, primary screen, biochemical, fluorescence polarization, labeled oligonucleotide (AID 1185); details: 15 min, higher = more signal, called active from +8 up or from −8 down
Sequence of Homeobox protein Hox-A13 (Mus musculus) (Q62424 whole entry, looked up): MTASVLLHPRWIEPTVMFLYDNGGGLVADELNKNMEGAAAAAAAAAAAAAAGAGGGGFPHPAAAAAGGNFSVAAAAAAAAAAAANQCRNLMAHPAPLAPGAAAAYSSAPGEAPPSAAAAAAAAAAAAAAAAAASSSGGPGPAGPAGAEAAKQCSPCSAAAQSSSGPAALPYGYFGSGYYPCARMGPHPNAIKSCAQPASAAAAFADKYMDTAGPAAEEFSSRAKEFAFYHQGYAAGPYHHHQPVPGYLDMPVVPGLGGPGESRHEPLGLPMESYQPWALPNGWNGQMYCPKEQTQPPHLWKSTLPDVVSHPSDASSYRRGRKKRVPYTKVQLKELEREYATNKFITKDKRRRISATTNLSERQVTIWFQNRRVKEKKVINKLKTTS

[4] = inhibitors of hydroxyurea-induced Chk1 phosphorylation, primary screen, imaging, HeLa, phospho-Chk1 antibody, percent positive cells (AID 1186); details: hydroxyurea-induced phospho-Chk1 immunofluorescence imaging, higher = more signal
[5] = inhibitors of hydroxyurea-induced Chk1 phosphorylation, primary screen, imaging, HeLa, phospho-Chk1 nuclear intensity (AID 1187); details: hydroxyurea-induced phospho-Chk1 immunofluorescence imaging, higher = more signal

| SMILES | composite z-score [1] | composite z-score (XIP peptide (Xip251-270)) | z-score [2] | z-score [3] | z-score [4] | z-score [5] |
| --- | --- | --- | --- | --- | --- | --- |
| C=C(C)C(=O)OC[C@@H]1CN2[C@@H](CC[C@@H](C)[C@@H]2c2ccc(Br)cc2)C(=O)O1 | 0.0138 (inactive) | 0.175 | 0.693 | -3.29 (inactive) |  |  |
| COC(=O)[C@@]1(Cc2ccccc2)[C@H]2c3cc(C(=O)N(C)C)n(Cc4ccc(C)c(F)c4F)c3C[C@H]2CN1C(=O)c1ccccc1 | -0.103 (inactive) and -0.157 (inactive) | 0.639 and 0.462 | -1.74 and -1.65 | -4.22 (inactive) and -3.34 (inactive) | -0.387 (inactive) and 0.293 (inactive) | -0.653 (inactive) and 0.169 (inactive) |
| C[C@@H]1CC[C@@H](C(=O)O)N[C@H]1c1ccc(-c2ccco2)cc1 | 1.06 (inactive) | 0.827 | -0.25 | -1.59 (inactive) |  |  |
| CCOC(=O)c1ccc(NC(=O)O[C@H]2[C@H](OC(=O)Nc3ccccc3)[C@H](OC(=O)Nc3ccccc3)[C@@H](OC)O[C@@H]2CO)cc1 | 0.706 (inactive) and 1.24 (inactive) | 0.844 and 0.901 | -2.51 and -2.22 | -1.14 (inactive) and -4.8 (inactive) | 0.143 (inactive) and 0.494 (inactive) | 0.337 (inactive) and 0.629 (inactive) |
| C=CCN(CCCCC)C(=O)C1N(CCCCCCO)C(=O)C2C(C(=O)O)C3C=CC21O3 (stereo not given) | 0.0579 (inactive) and 0.042 (inactive) | 0.69 and 0.714 | 2.33 and 1.76 | -1.18 (inactive) and -1.07 (inactive) | 0.99 (inactive) and 1.26 (inactive) | 0.616 (inactive) and 0.8 (inactive) |
| C=CCN(CCCC)C(=O)C1N(C(C)(C)CO)C(=O)C2C(C(=O)O)C3C=CC21O3 (stereo not given) | -0.485 (inactive) and -0.807 (inactive) | 0.214 and -0.185 | 0.102 and 0.116 | -0.224 (inactive) and -0.0596 (inactive) | -0.356 (inactive) and 0.83 (inactive) | -0.0315 (inactive) and 1.16 (inactive) |
| Cc1ccc(S(=O)(=O)N[C@H]2COC(=O)[C@@H](Cc3ccccc3)NC(=O)[C@@H](C)COC(=O)CC=C[C@@H]2C)cc1 | 0.124 (inactive) and 0.125 (inactive) | 0.174 and -0.0928 | -0.446 and -1.34 | 0.469 (inactive) and -3.02 (inactive) |  |  |
| CCOC(=O)NN=C1C[C@@H](O)[C@@H](O)[C@@H]2[C@@H]3C(=O)N(Cc4ccccc4)C(=O)[C@@H]3CC[C@@H]12 | -0.479 (inactive) | 0.0853 | -0.647 | -0.411 (inactive) |  |  |
| C=C[C@@H](C)[C@H](O)c1ccc(O)c2ccccc12 | -0.299 (inactive) and 0.342 (inactive) | 0.892 and 0.102 | -0.559 and 0.666 | -3.78 (inactive) and -2.87 (inactive) | 0.311 (inactive) and 0.801 (inactive) | 0.0888 (inactive) and 0.837 (inactive) |
| COC(=O)C1=C(C)N(Cc2ccccc2)C2=C(C(=O)c3ccccc3)[C@H](c3ccccc3)[C@@](O)(C(=O)OC)C(=O)N2[C@@H]1c1ccccc1 | -0.149 (inactive) and -0.059 (inactive) | 0.675 and 0.323 | -0.467 and 0.501 | -1.74 (inactive) and -0.745 (inactive) |  |  |
| CC(C)CON=C1C[C@@H](O)[C@@H](O)[C@@H]2[C@@H]3C(=O)N(c4cccc(Oc5ccccc5)c4)C(=O)[C@@H]3CC[C@H]12 | 0.0483 (inactive) | 0.741 | -0.638 | 0.875 (inactive) |  |  |
| CC(CO)N1C(=O)[C@@H]2C3C(=O)OCCC=C[C@H]3OC23C=CCN(C(C)(C)C)C(=O)[C@@H]13 (stereo not given in full) | -0.516 (inactive) and 0.463 (inactive) | -0.947 and -0.179 | 0.35 and 0.567 | -5.55 (inactive) and -5.92 (inactive) | 0.545 (inactive) and -0.0027 (inactive) | -0.0537 (inactive) and -0.28 (inactive) |
| COC(=O)C1=C(C)N(Cc2ccccc2)[C@]23O[C@](C(=O)OC)(C(=O)N2[C@@H]1c1ccccc1)[C@H]1CCCC(=O)[C@H]13 | 0.472 (inactive) and 0.134 (inactive) | -0.0169 and 0.279 | 0.0733 and -0.727 | -4.3 (inactive) and 0.514 (inactive) |  |  |
| C[C@@H](c1ccccc1)N1C(=O)[C@H]2[C@H]3[C@H](O)[C@H](O)CC(=O)[C@@H]3CC[C@H]2C1=O | -0.415 (inactive) | 0.403 | 0.241 | 0.063 (inactive) |  |  |
| COC(=O)C1=C(C)N(Cc2ccccc2)[C@]23O[C@](C(=O)OC)(C(=O)N2[C@@H]1c1ccccc1)[C@H]1C(=O)N(C)C(=O)[C@H]13 | 0.0247 (inactive) and -0.317 (inactive) | 0.706 and -0.282 | -0.979 and 0.027 | -3.58 (inactive) and -1.73 (inactive) |  |  |
| CO[C@H]1COC(=O)CC=C[C@@H](C)COC(=O)[C@H](CCSC)NC(=O)CC=C[C@@H]1C | 0.218 (inactive) and 0.322 (inactive) | 0.421 and 0.562 | -1.51 and -0.356 | -0.947 (inactive) and -0.902 (inactive) |  |  |

| SMILES | composite z-score [1] | composite z-score (XIP peptide (Xip251-270)) | z-score [2] | z-score [3] | z-score [4] | z-score [5] |
| --- | --- | --- | --- | --- | --- | --- |
| C=CC[C@@H](O)c1ccc(OCCO)cc1 | -0.0335 (inactive) and 0.172 (inactive) | 0.184 and -0.25 | 0.667 and 0.717 | -0.948 (inactive) and -0.931 (inactive) | -0.442 (inactive) and -0.507 (inactive) | 0.186 (inactive) and -0.0561 (inactive) |
| C=CCN(C(=O)C(c1cccs1)N(CCOCCO)C(=O)/C=C\C(=O)O)c1ccc(OC)cc1 (stereo not given) | -0.0498 (inactive) and -0.363 (inactive) | -0.371 and -1.72 | -0.305 and 0.0058 | 1.69 (inactive) and 0.807 (inactive) | -1.69 (inactive) and -0.75 (inactive) | -0.197 (inactive) and -0.573 (inactive) |
| Cc1ccc(S(=O)(=O)N[C@@H]2COC(=O)CC=C[C@@H](C)[C@@H]3C=C[C@H](O)[C@@H](COC(=O)CC=C[C@H]2C)O3)cc1 | 0.061 (inactive) and -0.148 (inactive) | -0.179 and 0.167 | 1.03 and -1.19 | -1.86 (inactive) and -1.1 (inactive) |  |  |
| CO[C@@H]1COC(=O)CC=C[C@H](C)COC(=O)[C@H](C)NC(=O)CC=C[C@H]1C | -0.0437 (inactive) | 0.195 | -0.233 | -0.16 (inactive) |  |  |
| CCOC(=O)[C@H](CC(C)C)NC(=O)CCC1CC(OC(=O)NCc2cccc3ccccc23)CC2(CCCC(COC(=O)NCc3ccccc3)O2)O1 (stereo not given in full) | -0.17 (inactive) | 0.374 | -1.8 | -2.88 (inactive) |  |  |
| C=CCN(CCCCC)C(=O)C(c1cccs1)N(C(=O)/C=C\C(=O)O)c1ccc(CCO)cc1 (stereo not given) | -0.141 (inactive) and 0.737 (inactive) | 0.861 and -0.198 | 0.653 and 0.454 | -0.227 (inactive) and 0.0535 (inactive) | 0.51 (inactive) and 0.163 (inactive) | 0.571 (inactive) and -0.0484 (inactive) |
| CC(C)=NOCc1ccc(-c2cn([C@@H]3COC[C@H]3O)nn2)cc1 | 0.364 (inactive) | -0.149 | 1.76 | -0.221 (inactive) |  |  |
| O=C1[C@H]2[C@H]3[C@H](O)[C@H](O)CC(=NOCc4ccccc4)[C@H]3CC[C@H]2C(=O)N1Cc1ccccc1 | -0.0784 (inactive) | 0.0748 | -1.76 | -1.09 (inactive) |  |  |
| Cc1cc2c(nc1C)CCCN2CC(C)ON=C[C@@H](C)[C@H](OCc1ccccc1)C(C)C (stereo not given in full) | -0.144 (inactive) | -0.0166 | 0.5 | -0.838 (inactive) |  |  |
| CCOC(=O)NN=C1C[C@@H](O)[C@@H](O)[C@@H]2[C@@H]3C(=O)N(Cc4ccc5c(c4)OCO5)C(=O)[C@@H]3CC[C@@H]12 | 0.483 (inactive) | 0.586 | 0.132 | -0.24 (inactive) |  |  |
| COC(=O)C1=C(C)N(Cc2ccccc2)C2=C3C(=O)N(C)C(=O)[C@@H]3[C@@](O)(C(=O)OC)C(=O)N2[C@@H]1c1ccccc1 | 0.214 (inactive) and -0.566 (inactive) | 0.0447 and 0.0893 | 0.557 and 0.251 | -1.2 (inactive) and -0.234 (inactive) |  |  |
| C[C@@H]1CN2[C@@H](CC[C@@H](C)[C@@H]2c2ccc(Br)cc2)C(=O)O1 | -0.0537 (inactive) and -1.1 (inactive) | -0.252 and 0.581 | -0.218 and 0.559 | 0.101 (inactive) and -0.0592 (inactive) |  |  |
| CO[C@H]1COC(=O)CC=C[C@@H](C)COC(=O)[C@@H](OCc2ccccc2)C=C[C@@H]1C | -0.147 (inactive) | -0.106 | 0.56 | -0.383 (inactive) |  |  |
| C=CC[C@H](O)c1ccc(OCCO)cc1 | 0.179 (inactive) and 0.125 (inactive) | -1.28 and -0.655 | -0.597 and 1.72 | -0.488 (inactive) and -0.803 (inactive) | -0.23 (inactive) and 0.182 (inactive) | 0.313 (inactive) and 0.469 (inactive) |
| CC(=O)OC[C@H]1O[C@H](C#CC(C)(C)C)C=C[C@@H]1OC(C)=O | 0.853 (inactive) | 0.575 | 1.32 | -2.75 (inactive) |  |  |
| C[C@@]1([C@@H](NC(=O)Cc2ccccc2)c2ccc(-c3ccccc3)cc2)C[C@H]1C1CCCCC1 | 0.142 (inactive) and -0.175 (inactive) and -0.0036 (inactive) | 0.0261 and -0.867 and 0.444 | -1.3 and -0.345 and -1.39 | 1.49 (inactive) and -0.249 (inactive) and -1.63 (inactive) | 0.641 (inactive) and 0.338 (inactive) and 0.416 (inactive) | 1.03 (inactive) and 0.448 (inactive) and -0.21 (inactive) |
